DT40 TDP1 CPT: growth inhibition of DT40 Tdp1-/-;hTDP1 cells with camptothecin (screen for TDP1 inhibitors); chicken DT40 Tdp1-/-;hTDP1 cells + 20 nM CPT, ATP luminescence, 48 h; Potency, µM (series often up to 46.2 µM), most hits filed as inhibitors; 420,000 compounds, 12% hits; AID 686979; note: nearly all actives have a fitted effect of over 55% in size
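Chicken DT40 Tdp1-/- cells stably complemented with human TDP1 were seeded at 400 cells/well in medium containing 20 nM camptothecin, exposed to pin-transferred compounds, and grown at 37 °C for at least 48 hr. Viability was read as ATP luminescence.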
ELG1 DNA repair: inhibitors of ELG1-dependent DNA repair in HEK293T cells; 330,000 compounds, 2.3% hits; AID 504467; HEK293T ELG1-luciferase reporter, luminescence, 16 h; DNA damage induced by 5-fluorouridine; Potency, µM (doses to about 46.1 µM), most hits filed as inhibitors; note: nearly all actives have a fitted effect of over 55% in size
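DMSO vehicle served as the neutral condition. Each well held 2,000 cells given 5-fluorouridine plus compound; after 16 hr at 37 °C/5% CO2, ONE-Glo was added and luciferase measured 30 min later.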
RORg inh: ROR gamma (mouse) transcription inhibition | P51450 | Drosophila S2 Gal4-RORgamma UAS-luciferase reporter, 20 h | Potency, µM (highest dose often 53.6 µM), usual class: inhibitors | 310,000 compounds, 5.4% hits; note: nearly all actives have a fitted effect of over 60% in size
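Using a luciferase readout, inhibitors were identified by reduced reporter activity in Drosophila cells coexpressing a copper-inducible Gal4–ROR gamma fusion and UAS-driven Photinus luciferase, incubated 20 hr after 700 uM copper sulfate.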
DT40 TDP1 no CPT: qHTS for Inhibitors of human tyrosyl-DNA phosphodiesterase 1 (TDP1): qHTS in cells in absence of CPT | Potency, µM (highest dose often 46.2 µM), actives largely listed as inhibitors | 420,000 compounds, 15% hits | DT40 Tdp1-/- hTDP1 cells, no CPT, ATP luminescence, 48 h; note: nearly all actives have a fitted effect of over 55% in size
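Growth kinetics read by CellTiter-Glo luminescence after ≥48 hr at 37 °C. Cells: DT40 Tdp1-/- stably carrying human TDP1, 400 per well, compound exposure in the absence of CPT (DMSO vehicle).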
12-LOX inh: inhibitors of human 12S-lipoxygenase ALOX12 | P18054 | purified 12hLO, xylenol orange hydroperoxide absorbance | Potency, µM (titrated, usually from 108 µM), actives largely listed as inhibitors | 580,000 compounds, 1.1% hits
Target sequence (P18054 whole entry, looked up): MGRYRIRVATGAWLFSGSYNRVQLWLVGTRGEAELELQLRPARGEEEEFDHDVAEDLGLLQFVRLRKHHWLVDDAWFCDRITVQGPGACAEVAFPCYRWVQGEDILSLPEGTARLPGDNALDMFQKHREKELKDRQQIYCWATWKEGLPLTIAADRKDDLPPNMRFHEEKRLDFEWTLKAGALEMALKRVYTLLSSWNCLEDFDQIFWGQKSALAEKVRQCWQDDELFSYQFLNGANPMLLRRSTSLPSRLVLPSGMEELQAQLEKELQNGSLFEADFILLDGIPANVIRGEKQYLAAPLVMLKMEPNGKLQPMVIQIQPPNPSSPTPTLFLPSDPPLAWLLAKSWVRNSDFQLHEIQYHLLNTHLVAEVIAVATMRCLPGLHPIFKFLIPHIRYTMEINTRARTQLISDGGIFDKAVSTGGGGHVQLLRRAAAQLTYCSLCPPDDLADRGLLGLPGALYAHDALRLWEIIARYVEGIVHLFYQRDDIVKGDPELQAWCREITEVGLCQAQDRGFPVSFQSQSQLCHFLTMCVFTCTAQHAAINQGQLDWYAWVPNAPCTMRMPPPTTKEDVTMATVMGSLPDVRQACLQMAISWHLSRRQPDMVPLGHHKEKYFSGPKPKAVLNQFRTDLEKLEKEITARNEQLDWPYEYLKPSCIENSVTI
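Purified human 12hLO at 150 nM in 25 mM Hepes, 0.01% Triton X-100, pH 7.0, preincubated 15 min at room temperature with compound. Reaction started with 40 uM arachidonic acid, 30 min at room temperature. Hydroperoxide measured by Fe-xylenol orange, 573/405 nm absorbance ratio.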
Gal4-VP16 FLuc: counter-screen for ROR gamma inhibitors: Gal4-VP16 reporter. 310,000 compounds, 3.5% hits. Potency, µM (series often up to 53.6 µM), actives largely listed as inhibitors. Drosophila S2 Gal4-VP16 UAS-luciferase, luminescence, 20 h;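 note: Gal4-VP16 expression switched on by copper sulfate through the metallothionein promoter; nearly all actives have a fitted effect of over 50% in size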
A number is an active result; n = inactive; u = inconclusive; x = no result given; [ ] = another dose, or the depositor's remark. Rows were chosen to be rich in hits. Some 15% of all compounds tested hit in one or more screens of this group. Calls come from the whole dose curve; as a rule, active = well fitted curve in the direction sought with a large enough effect; inconclusive = small, poorly fitted or top-dose-only effect, or another doubt; inactive = no such curve, though single readings can be large; an effect the other way counts as inactive or inconclusive.

SMILES | DT40 TDP1 CPT | ELG1 DNA repair | RORg inh | DT40 TDP1 no CPT | 12-LOX inh | Gal4-VP16 FLuc
CCN(CC)c1nc(N)c(C#N)c(CC#N)c1C#N | n | x | x | n | n | x
COc1ccc(N(C)C(=O)c2cc3c(Cl)nc4ccccc4c3s2)cc1 | u | u | u | 20.6µM | n | n
COc1ccc(N2CCN(C(=S)Nc3cccc(C)c3C)CC2)cc1 | n | n | n | n | n | n
COc1ccc(Cn2c(SCc3ccc(C(=O)NC4CCCCC4)cc3)nc3ccncc32)cc1 | u | x | x | 16µM | n | x
C=CCO/N=C(/C)c1c(O)c(CC)c(-c2ccccc2)n(-c2ccccc2)c1=O | n | n | n | n | u | n
COc1ccccc1NC(=O)COc1cccc2c1CCNC2=O | 10µM | n | x | 6.5µM | n | x
Clc1ccc(CSc2nnc(NC3=NCCCCC3)s2)cc1 | u | n | n | 10µM | n | n
O=[N+]([O-])c1cc(CN2CCCC2)ccc1Sc1ccc(Cl)cc1 | 10µM | n | n | 8.2µM | u | n[10 µM]
FC(F)(F)c1nc2ccccc2n2c(-c3c(Cl)cccc3Cl)nnc12 | 26µM | n | n | 21µM | n | n
CCOC(=O)C1CCCN(S(=O)(=O)c2ccc(OC)cc2)C1 (centres undefined) | n | n | n | n | n | n
Nc1ccc(C(=O)Nc2ccc(NC(=O)c3ccco3)c(O)c2)cc1 | u | n | n | 16µM | n | n
N#C/C(=C/c1ccc(Cl)cc1)C(=O)OCC(=O)N1CCCCC1 | x | x | x | x | n | x
COc1ccc2cc(S(=O)(=O)N3CCCCC3)ccc2c1S(=O)(=O)N1CCCCC1 | 21µM | u | n | u | n | n
Cc1ccc(CNC(=O)c2c(C)[nH]c3ccccc23)cc1 | x | x | x | x | n | x
CCC(=O)Nc1ccc(Nc2nc(C)c([N+](=O)[O-])c(Nc3ccc(NC(=O)CC)cc3)n2)cc1 | 8.2µM | 12µM | u | 6.5µM | u | n
Cc1ccc(F)cc1NC(=O)Cn1c(C)cc(C)c(C#N)c1=O | 21µM | x | x | n | n | x
O=C(NC1CCCCC1)C1CN(C(=O)c2cccc(C(F)(F)F)c2)CC12CCOCC2 (centres undefined) | x | x | x | x | n | x
CCN(CC)C1CCOC2(CCN(C(=O)C3CC3)CC2)C1 (centres undefined) | x | x | x | x | n | x
N#Cc1ccc(C(C(=O)NCc2ccccc2)n2c(=O)c(-c3cc4ccccc4[nH]3)nc3ccccc32)cc1 (centres undefined) | 12µM | x | x | 9.2µM | n | x
COc1ccc(N=c2oc3cc(O)ccc3cc2C(=O)NCC2CCCO2)cc1 (centres undefined) | u | u | n | u | n | u
COc1ccc(CNC(=O)Cn2nc(-c3ccc(OC)c(OC)c3)ccc2=O)cc1OC | x | x | x | x | n | x
CC(C)CN(CC(=O)NC(=O)NC(C)C)C1CC1 | x | x | x | x | n | x
COc1ccc(S(=O)(=O)N2CCC(C)CC2)cc1N(C)S(=O)(=O)c1ccccc1 | u | n | n | u | n | n
Cc1cc(=O)oc2cc(O)cc(OCc3ccccc3)c12 | u | x | x | 16.4µM | u | x
O=C(O)c1ccccc1C(=O)/C=C/c1ccc(Cl)cc1 | x | x | x | x | n | x
COC/C=C/C1=CC2=CC(=O)C(C)(OC(=O)c3cnc4ccccc4n3)C(=O)C2=CN1Cc1ccc(OC)cc1 (centres undefined) | 23µM | n | n | u | u | n
Cc1cccc(CNc2nc(-c3cccc(NS(C)(=O)=O)c3)nc3ccccc23)c1 | u | x | n | u | u | n
COc1ccc(S(=O)(=O)N2CCC[C@H]2C(=O)NC2=NCCS2)cc1 | n | n | n | n | n | n
COc1ccc(-c2cc(C(F)(F)F)nc(SCCC(=O)Nc3ccc(OC)c(OC)c3)n2)cc1 | 13µM | x | x | 15µM | n | x

Screens from PubChem.
